Test results as given in PubChem BioAssay AID651650 (Sanford-Burnham Center for Chemical Genomics, 2012).

These compounds were tested against Neuropilin-1 (Homo sapiens) (UniProt O14786) (assay: blockers of CendR peptide binding to NRP-1 – biochemical, FP and AlphaScreen panel, dose response (AID 651650)). Settings: NRP-1 b1b2 / RPARPAR peptide binding, FP or AlphaScreen; run 1, at 100 µM (top of the series).
Neuropilin-1 (Homo sapiens), sequence (O14786 whole entry, looked up): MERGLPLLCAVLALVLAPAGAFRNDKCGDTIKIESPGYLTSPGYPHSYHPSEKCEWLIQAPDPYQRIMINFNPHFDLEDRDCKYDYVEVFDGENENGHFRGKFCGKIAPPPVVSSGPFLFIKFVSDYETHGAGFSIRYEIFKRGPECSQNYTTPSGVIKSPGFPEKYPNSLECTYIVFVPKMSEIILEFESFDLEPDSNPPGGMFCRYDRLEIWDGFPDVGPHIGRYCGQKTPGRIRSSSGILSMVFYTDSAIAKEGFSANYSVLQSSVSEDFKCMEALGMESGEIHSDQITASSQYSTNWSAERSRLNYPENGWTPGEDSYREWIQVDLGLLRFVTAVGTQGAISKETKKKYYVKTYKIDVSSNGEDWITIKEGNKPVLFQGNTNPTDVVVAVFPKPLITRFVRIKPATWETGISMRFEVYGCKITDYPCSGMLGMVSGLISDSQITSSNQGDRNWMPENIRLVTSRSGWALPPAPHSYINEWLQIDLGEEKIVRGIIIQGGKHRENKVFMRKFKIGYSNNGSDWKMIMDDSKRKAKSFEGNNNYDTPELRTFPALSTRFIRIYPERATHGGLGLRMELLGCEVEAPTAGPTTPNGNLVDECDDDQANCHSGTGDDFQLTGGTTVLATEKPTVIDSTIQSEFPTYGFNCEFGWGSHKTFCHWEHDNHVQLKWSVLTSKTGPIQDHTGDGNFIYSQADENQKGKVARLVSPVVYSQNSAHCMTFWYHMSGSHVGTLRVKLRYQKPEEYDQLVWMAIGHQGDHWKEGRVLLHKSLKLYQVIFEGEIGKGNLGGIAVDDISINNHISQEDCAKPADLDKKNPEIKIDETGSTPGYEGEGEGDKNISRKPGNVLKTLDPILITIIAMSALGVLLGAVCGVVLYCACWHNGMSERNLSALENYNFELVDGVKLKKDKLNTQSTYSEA
For O=C(Nc1cccc(C(F)(F)F)c1)C1Cc2c(-c3cccc(F)c3)ccnc2O1 (centres undefined), the inhibition was 18.4%.
With O=[N+]([O-])c1ccc(Cc2ccncc2)cc1 the inhibition was 15.9%.
In the case of Cc1nn(-c2ccccc2)c(C)c1C(=O)OCC(=O)Nc1ccccc1, the inhibition is reported as 20.2%.
O=C(O)c1cc(NCc2ccc(F)cc2)ccc1N1CCOCC1 showed an inhibition of 46.8%.
For COc1ccc(NC(=O)C(C)Sc2ccccc2)cc1 (centres undefined), the inhibition was 13.5%.
CCOC(=O)C1CCN(S(=O)(=O)c2ccc3c(c2)CCN3C(=O)C2CCC2)CC1 was tested, and the inhibition was 6.43%.
For C[C@@H](NC(=O)c1[nH]cnc1C(=O)Nc1cccc(Cl)c1)c1ccccc1, the inhibition was 54.3%.
O=C(OCn1nnc2ccccc2c1=O)c1ccc(Br)o1 showed an inhibition of 25.4%.
Work on O=C(CCCNC(=O)/C(=C\c1ccc(F)cc1)NC(=O)c1ccccc1)OCc1ccccc1 yielded an inhibition of -33%.
O=C(c1ccc(-c2cccc(Cl)c2)o1)N1CCN(c2ccc([N+](=O)[O-])cc2)CC1 gave an inhibition of 21.7%.
For CCc1ccc(OC(=O)CN2C(=O)c3ccccc3C2=O)cc1, the inhibition was 76.9%.
In the case of CCOC(=O)Cc1cnc(NC(=O)NC(C(=O)OCC)(c2ccccc2)C(F)(F)F)s1 (centres undefined), the inhibition is reported as 99.2%.
COc1cc(Cn2nnc3ccccc32)cc(Br)c1O was tested, and the inhibition was 37.3%.
Cc1ccc2cc(CN(c3ccccc3C)S(=O)(=O)c3ccccc3)c(=O)[nH]c2c1 gave an inhibition of 41.9%.
O=C(Cn1cccc1C(=O)c1ccccc1)NCCC1=CCCCC1 was tested, and the inhibition was 94.3%.
Work on O=S(=O)(c1ccccc1)c1nc(-c2ccc(F)cc2)oc1N1CCOCC1 yielded an inhibition of 24.8%.
In the case of Cn1cnc2cc(NC(=O)c3ccco3)ccc21, the inhibition is reported as 77.5%.
Work on CCCCN(c1ccccc1)S(=O)(=O)c1ccc2c(c1)CCN2C(=O)CCC(=O)O yielded an inhibition of 8.36%.
With CCCc1c(O)c2ccccc2[nH]c1=O the inhibition was 5.68%.
O=C(c1cccc(F)c1)N1CCN(c2ccc([N+](=O)[O-])c(N3CCCCC3)c2)CC1 showed an inhibition of 33.3%.
CN(C(=O)COC(=O)c1nc(-c2ccccc2)n(-c2ccccc2)n1)C1CCS(=O)(=O)C1 (centres undefined) was tested, and the inhibition was -0.283%.
Work on Oc1ccc(-c2nc3ncccn3c2Nc2ccc3c(c2)OCO3)cc1 yielded an inhibition of 41.8%.
With COc1ccc(NC(=O)CN(C)CC(=O)Nc2cccc(F)c2)cc1Cl the inhibition was 71.1%.
In the case of COc1ccc(NC(=O)CN2CCN(c3c(C)cc(C)cc3C)CC2)cc1, the inhibition is reported as 2.2%.
OCC[C@H]1C[C@H](O)[C@@H](O)[C@]2(CCCCO2)O1 gave an inhibition of -5.29%.
For CC(=O)Nc1cccc(-c2csc(NCc3ccccc3)n2)c1, the inhibition was 26.4%.
O=C(Cc1ccccc1Cl)N1CCOCC1 showed an inhibition of 25.2%.
CC(=O)N1CCSc2ccc(S(=O)(=O)Nc3ccc(C)cc3)cc21 showed an inhibition of 47.7%.
Compound NS(=O)(=O)c1cccnc1Nc1cccc(Cl)c1Cl has an inhibition of 14.4%.
For Cc1nnc(SC(C)C(=O)Nc2ccc(S(=O)(=O)NC3CCCCC3)cc2)s1 (centres undefined), the inhibition was 21.8%.
In the case of O=C(O/N=C1/CCSc2ccccc21)c1ccccc1, the inhibition is reported as 17.1%.
Cc1ccccc1NC(=S)NC(=O)COc1ccccc1C was tested, and the inhibition was 98.2%.
Work on COc1ccccc1N1CCN(C(=O)C2c3ccccc3Oc3ccccc32)CC1 yielded an inhibition of 38.7%.
NCCCC[C@H]1CN=C(N)N1CCC12CC3CC(CC(C3)C1)C2 showed an inhibition of 70.7%.
COc1ccc(Cn2c(C3CC3)nc3ccc(NC(=O)c4cccnc4)cc3c2=O)cc1 was tested, and the inhibition was 88.1%.
With Cc1ccc(CN(CC(=O)NC2CCCCC2)C(=O)c2csnn2)cc1 the inhibition was 30.2%.
With Nc1cc(S(=O)(=O)O)cc([N+](=O)[O-])c1O the inhibition was 74.8%.
For Cc1cc(=O)n2nc(N3CCCC(C(=O)N4CCOCC4)C3)sc2n1 (centres undefined), the inhibition was 17%.
For Cc1onc(-c2ccc(Cl)cc2Cl)c1-c1csc(COc2ccccc2)n1, the inhibition was 65.6%.
